Data on 39 compounds can be found in PubChem BioAssay.

The term inhibition denotes the drop in the measured response relative to a control, in per cent.

The structures appear in SMILES notation.

The test deals with PEG-3 (UniProt Q6IN02). Nature of the test: Peg3 promoter luciferase inhibitors, potency, dose response, cell-based, HeLa, CREF/GAPDH counter-screen panel (AID 624167). The settings on record: CREF/GAPDH counter-screens; HeLa PEG-Prom luciferase reporter, overnight, run 1, dose range 1, at 100 µM (top of the series) unless noted. In general terms: The purpose of a counterscreen is to sort out artefacts and off-target activity.
Chain of PEG-3 (Q6IN02 whole entry, looked up): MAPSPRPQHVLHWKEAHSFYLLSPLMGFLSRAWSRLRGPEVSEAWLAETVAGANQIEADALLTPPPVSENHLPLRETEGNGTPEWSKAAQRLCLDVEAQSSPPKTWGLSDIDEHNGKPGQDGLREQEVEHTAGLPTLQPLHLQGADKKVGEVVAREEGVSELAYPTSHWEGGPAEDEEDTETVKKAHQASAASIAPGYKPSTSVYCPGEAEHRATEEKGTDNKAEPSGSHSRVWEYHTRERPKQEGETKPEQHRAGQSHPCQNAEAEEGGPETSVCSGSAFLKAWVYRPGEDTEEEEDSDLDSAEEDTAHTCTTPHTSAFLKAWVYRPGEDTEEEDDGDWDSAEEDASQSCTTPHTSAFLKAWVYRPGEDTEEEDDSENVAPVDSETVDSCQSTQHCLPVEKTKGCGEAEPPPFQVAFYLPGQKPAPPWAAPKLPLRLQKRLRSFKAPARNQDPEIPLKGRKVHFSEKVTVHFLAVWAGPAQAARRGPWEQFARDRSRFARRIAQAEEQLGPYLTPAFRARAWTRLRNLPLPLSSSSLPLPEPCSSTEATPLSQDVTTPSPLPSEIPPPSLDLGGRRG
As for `Cc1ccc(-c2nc(-c3ccccn3)no2)cc1Cl`, the inhibition was determined as 102%.
In the case of `CCCCC(=O)NC(c1ccccc1)c1ccc2cccnc2c1O` (centres undefined), the inhibition amounted to 90.4%.
In the case of `CCCC(=O)NC(c1ccc(Cl)cc1)c1ccc2cccnc2c1O` (centres undefined), the inhibition amounted to 99.9%.
As to `Cc1ccc(C(=O)Nc2cnc3ccccc3c2)cc1`, the inhibition stood at 91.5%.
Take `O=C(c1ccco1)N1CCN(C(c2ccccc2Cl)c2nnnn2Cc2cccs2)CC1` (centres undefined): the inhibition came to 63%.
Turning to `COC1=C(Br)C(=O)c2ncccc2C1=O`, the inhibition is 99.3%.
With `O=C(N/N=C/c1cc([N+](=O)[O-])ccc1O)c1ccc(COc2ccc3c(c2)CCC3)o1`, the inhibition is 52.4%.
In the case of `CN(C)c1c([N+](=O)[O-])cc(N2C(=O)C=CC2=O)cc1[N+](=O)[O-]`, the inhibition came out at 102%.
Turning to `CCc1ccc(/C=C2\SC(=S)N(CCCC(=O)Nc3cc(C)on3)C2=O)cc1`, the inhibition was found to be 80%.
As for `O=c1cnnc(N/N=C/c2ccccn2)[nH]1`, the figure is 66.3%; as for `COCCCNC(=O)c1ccc(Cn2c(=O)c3ccccc3n(Cc3ccccc3C#N)c2=O)cc1`, 63.4%.
Turning to `NC(Cc1ccc(F)cc1)c1csc(Nc2cc(Oc3ccccc3)ncn2)n1` (centres undefined), the inhibition came out at 102%.
With `CC(C)CC(=NNC(=O)c1ccncc1)c1cc(Cl)ccc1O` the figure was 76.9%; with `C=CCn1c(C)cc(C(=O)COc2ccc(C)nc2[N+](=O)[O-])c1C`, 61.3%.
As for `Cc1ccc(/C=C2\SC(=S)N(CCCC(=O)Nc3ccccn3)C2=O)cc1`, the figure is 88%.
With `COc1cccc2nc3c(C(=O)NCCN(C)C)cccc3cc12` the figure was 98.9%.
Take `CS(=O)(=O)c1ccc(-c2sc3ccccc3c2C#CCCO)cc1`: the inhibition turned out to be 96%.
As for `O=C(CNC(=O)C(c1ccccc1)c1ccccc1)N/N=C/c1ccc(O)cc1O`, the figure is 53.4%; as for `CN(C)c1ccc(/C=C(\C#N)c2ccccn2)cc1`, 81.8%; as for `CC(=O)NC(c1ccc(Cl)cc1Cl)c1ccc2cccnc2c1O` (centres undefined), 96.5%.
With `O=C(NCCc1ccccc1)c1ccc2c(c1)OCCCO2` the figure was 101%; with `CC(C)Cc1ccc(C(C)C(N)=NCCc2ccccc2)cc1` (centres undefined), 97.4%; with `CN1C/C(=C/c2ccccc2[N+](=O)[O-])C(=O)/C(=C\c2ccccc2[N+](=O)[O-])C1`, 101%.
As for `O=C(O)c1ccc(N/N=C/c2ccc3c(c2)OCO3)cc1`, the figure is 98%; as for `COc1ccc(/C=C2\SC(=S)N(CCCC(=O)NNC(=O)c3ccccc3O)C2=O)cc1`, 89.6%; as for `O=C(Nc1ccccc1C(=O)Nc1nnc(C(F)(F)F)s1)c1ccccc1`, 93%.
Take `O=C(NCCc1ccccc1)c1ccc2c(c1)OCO2`: the inhibition is 86.2%.
Consider `Cc1ccsc1/C=N/Nc1cccc(C(=O)O)c1`, for which the inhibition came to 98.1%.
As for `CC(=O)c1ccc(-c2cnc3c(NC=O)cc(-c4ccccc4Oc4ccccc4)cn23)cc1`, the figure is 38.3%; as for `O=C(Nc1nc2cc3c(cc2s1)OCO3)C1=COCCO1`, 88.1%; as for `CCCC(=O)NC(c1ccccc1)c1ccc2cccnc2c1O` (centres undefined), 36.8%.
With `OCCNc1c2ccccc2nc2ccccc12`, the inhibition is 99.6%.
`COc1ccccc1C(=O)Nc1nc2ccccc2[nH]1`: the inhibition came to 99.2%.
As for `COc1ccc(S(=O)(=O)/N=C2\C=C(Nc3ccc(O)cc3)C(=O)c3ccccc32)cc1`, the figure is 96.4%; as for `Oc1[nH]c2ccc(Br)cc2c1N=NC(=S)N1CCOCC1`, 102%.
With `CCCC(=O)NC(c1ccc(C)cc1)c1ccc2cccnc2c1O` (centres undefined) the figure was 96.2%; with `O=c1cc(-c2ccc(O)cc2)oc2ccc3ccccc3c12`, 99.4%.
With `CCn1nc(C)cc1-c1nnc(Sc2ncc([N+](=O)[O-])s2)n1C` the figure was 102%.
Consider `Clc1ccccc1/C=C/c1nc(-c2ccccn2)no1`, for which the inhibition is 87.3%.
